Reference: ChEMBL document CHEMBL4513216, “Probing the Open Global Health Chemical Diversity Library for Multistage-Active Starting Points for Next-Generation Antimalarials” (ACS Infect Dis, 2020)
The campaign covered roughly 68,000 compounds. About 2,700 (4%) showed an effect of 50% or more. The list comes from a sample in which strong results are over-represented; it also holds similar structures and randomly drawn compounds.

The molecules below were run on Plasmodium berghei (assay: Screen against P. berghei liver stage (PbLuc), transformed with Luciferase, at 2uM). Conditions: tested at 2 uM.
Assay type: functional, HepG2

Row | Structure (SMILES) | INHIBITION [%]
1 | COCC(=O)N1CC(c2csc(NC(C)=O)n2)C1 | 50.74
2 | c1ccc(CCCN2CCCC2Cn2cncn2)cc1 (configuration not stated) | 1.63
3 | O=C(Cc1cccs1)N1CCOCC1c1ccccc1 (configuration not stated) | -26.81
4 | Cc1nc(C)n(CC2CCCN(CCOc3ccccc3C#N)C2)n1 (configuration not stated) | -70.51
5 | CN(C)c1cc(CNC(=O)c2cnccn2)ccn1 | -14.75
6 | CN(C)S(=O)(=O)N1CCC(c2nnc(C(F)(F)F)o2)CC1 | 14.97
7 | Cc1nccc(C(=O)N2CCCN(Cc3cnn(C(C)C)c3)CC2)n1 | 16.6
8 | c1cnnc(N2CCCC(NCc3ccc(-n4cncn4)cc3)C2)c1 (configuration not stated) | 32.79
9 | Cc1nc(CCCNC(=O)C2CC(=O)N(C3CC3)C2)sc1C (configuration not stated) | -52.42
10 | O=c1cc(N2CCNCC2)cnn1Cc1noc(C2CCCC2)n1 | 41.84
11 | COc1ccc2c(c1)C1(CCNCC1)CC2NC1CC1 (configuration not stated) | 0
12 | Cc1nn(C)c(C)c1C(C(=O)O)N1CCc2ccccc2C1 (configuration not stated) | 11.33
13 | CC(CO)NC(=O)Nc1ccc(COC2CCCC2)cc1 (configuration not stated) | 31.97
14 | N#Cc1ncn(CCC(=O)Nc2cccc(Cl)c2)n1 | 7.13
15 | COc1cc2nc3n(c(=O)c2cc1OC)CCN(C(=O)C1CCC1)CC3 | -50.24
16 | CCc1cnc(CN(C(C)=O)C2CCN(CC3(O)CCCCC3)C2)o1 (configuration not stated) | 43.79
17 | Cc1cnc(CNc2ncc(C)c(-c3cnn(C)c3)n2)cn1 | -20.35
18 | COCc1cccc(NC(C(N)=O)c2ccc(Br)cc2)c1 (configuration not stated) | 0.53
19 | CN(Cc1ccccn1)C1CC2(CCN(Cc3ccccn3)CC2)C1 | 34.48
20 | Cn1cc(CN2C[C@@H]3COC[C@]3(CNC(=O)c3ccco3)C2)cn1 | 67.67
21 | CCn1c(CC2CCN(C(=O)c3cc(C(C)C)n[nH]3)CC2)n[nH]c1=O | 3.06
22 | O=c1c2sccc2nc2n1CCN(Cc1ccsc1)CC2 | 63.66
23 | CNC(=O)[C@@H](c1ccccc1OC)N1CCC[C@H]1C(=O)N1CCC1 | -20.89
24 | COCCN(Cc1ccncc1)C(=O)C1COc2ccccc2C1 (configuration not stated) | 33.9
25 | Cc1cc(C(=O)N(C)Cc2cccs2)nc(N2CCOCC2)n1 | -3.54
26 | CC(C)c1nc(C2CCCN2C(=O)c2ccc(N(C)C)nn2)no1 (configuration not stated) | -9.66

Row | Structure (SMILES) | INHIBITION [%]
27 | CC(C(=O)Nc1cccc(F)c1)N(C)CCN1CCOCC1 (configuration not stated) | 57.23
28 | CC1=CCN(S(=O)(=O)c2cccc(C(=O)N3CCCN(C)CC3)c2)CC1 | 23.17
29 | OC1(CNc2ccccc2)CCNCC1 | 51.61
30 | Cc1occc1CNC(=O)C1(C)CCCN1C(=O)c1ccccc1 (configuration not stated) | 22.34
31 | Cn1cc(C(=O)Nc2ccc(CC(=O)NC3CC3)cc2)nn1 | 52.85
32 | Cc1cccc(NC(=O)C2CCCN2C(=O)c2ccco2)c1C (configuration not stated) | 58.53
33 | CO[C@@H]1CCC[C@@H](N(C)C(=O)c2cc(F)ccc2F)[C@H]1O | 53.16
34 | CCN(Cc1noc(C)n1)C(=O)CC1C(=O)NCCN1CC(C)(C)C (configuration not stated) | 55.84
35 | Cc1ccn2c(=O)cc(CSCC(=O)Nc3nnc(C(C)C)s3)nc2c1 | 4.89
36 | CCS(=O)(=O)NCc1nc(C)cc(N2CCCCC2)n1 | 19.12
37 | CC(C)CC(O)C1CCN(C(=O)c2coc(CN3CCOCC3)c2)CC1 (configuration not stated) | 13.19
38 | COc1ncccc1CNC(=O)c1ccco1 | 51.46
39 | NC(=O)c1ccc(CN2CCCC(N3CCCC3)C2)cc1 (configuration not stated) | 58.65
40 | CCCN1CCC(C(=O)NCCN(CC)c2ccccc2C)CC1 | -5.9
41 | O=S(=O)(c1cccnc1)N1CCCCC1CCN1CCOCC1 (configuration not stated) | -13
42 | O=C(O)c1nnn(Cc2cccc(C(F)(F)F)c2)c1-c1ccncc1 | 43.75
43 | NC(=O)NCCC(=O)N1CCC(c2cc(-c3ccccc3Cl)n[nH]2)CC1 | 31.25
44 | CNc1cc(C2CCCN2C(=O)CCc2ccccc2F)ccn1 (configuration not stated) | -34.8
45 | CN(CCOc1cccc(Cl)c1)Cc1nnc(C(C)(C)C)o1 | -19
46 | CNC(=O)CN1CCOCC2(CN(CCC(F)(F)F)CCO2)C1 (configuration not stated) | 53.46
47 | O=C1CN(C(=O)c2cc(-c3ccco3)nc3c(Cl)cccc23)CCN1 | 38.83
48 | Cc1cc(C)c(CNC(=O)NCc2cc(F)cc(F)c2)c(=O)[nH]1 | 23.42
49 | Cc1ccc(CN(Cc2[nH]cnc2C)C2CC(C)(C)NC(C)(C)C2)o1 | -13
50 | Cc1cnc(N2CCC3(CCCN3C(=O)c3ccco3)CC2)nc1 | 26.01
51 | CCn1nc(C)c(S(=O)(=O)Nc2cccc(C(=O)O)c2C)c1C | -4.15
52 | Cc1ccc(CN2CCc3c(COCC4CC4)nn(C)c3C2)s1 | 22.12
